We go through 21 compounds from PubChem BioAssay (NCATS).

A short description of assay [1]: qHTS to identify inhibitors of the type 1 interferon - major histocompatibility complex class I in skeletal muscle: primary screen against the NCATS Mechanism Interrogation Plate v5.0 (MIPE) Libary (AID 1347411). Further: nearly all actives have a fitted effect of over 65% in size. Further: potency means the concentration at half of the fitted maximal effect. The essentials:
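Immortalized human C25cl48 myoblasts with HiBit knocked into endogenous HLA-B*08:01 were stimulated with 4.0 ng/ml IFN-beta and exposed to compounds (11-point 1:3 titration, top 46 uM final) for 24 hrs at 37 C; HiBiT lytic luminescence measured.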
For orientation: In qHTS, concentration-response curves come from the screen itself.

Assay [2] in a line: Primary qHTS for inhibitors of nuclear receptor binding SET domain protein 2 (NSD2) in an RCH-ACV wild type WT cells (2C) (AID 1645877). Further: nearly all actives have a fitted effect of over 70% in size. Further: potency means the concentration at half of the fitted maximal effect.
Assay [3] addresses Glutathione peroxidase 1 (Homo sapiens) (UniProt P07203). Description: Primary qHTS Assay for Inhibitors of Recombinant Selenoprotein Glutathione Peroxidase 1 (GPX1) (AID 1845191). Further: nearly all actives have a fitted effect of over 65% in size. Further: potency means the concentration at half of the fitted maximal effect. The essentials: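 10 nM GPX1 + cpd, 30 min RT; start w/ 1 mM GSH, 0.5 mM cumene hydroperoxide, 0.5 mM NADPH, 100 nM GR, 0.01% BSA; buffer 50 mM Tris-HCl pH 7.5, 2 mM EDTA, 150 mM NaCl; Fl 340/450, 0 & 15 min.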

The target in assay [4] is Phospholipid hydroperoxide glutathione peroxidase GPX4 (Homo sapiens) (UniProt P36969). The experiment in a line: Primary qHTS Assay for Inhibitors of Recombinant Selenoprotein Glutathione Peroxidase 4 (GPX4) (AID 1845192). Further: nearly all actives have a fitted effect of over 65% in size. Further: potency means the concentration at half of the fitted maximal effect. The settings on record: outcome: dose series up to 50 µM unless noted. The essentials:
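NADPH consumption, followed by fluorescence at 340/450 nm between 0 and 15 min, reports GPX4 activity via coupled glutathione reductase (100 nM). Enzyme 200 nM was pre-exposed to compound 30 min; 0.5 mM cumene hydroperoxide and 1 mM GSH served as substrates.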

Assay [5] in a line: qHTS drug screen for cell cycle checkpoint inhibitors in PARPi-resistant BRCA-mutant ovarian cancer cell lines. (AID 1963452; calls by dose curve). The settings on record: PEO1/OlaR viability, CellTiter-Glo luminescence, 96 h, stronger effect = lower value. The essentials:
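PEO1, PEO4 and PEO1/OlaR ovarian cancer cells, 600 per well, exposed 96 h at 37C to a dilution series. Viability read by CellTiter-Glo luminescence, normalized to DMSO and empty wells; activity summarized as Z-AUC.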

Assay [6] in a line: Primary qHTS for inhibitors of nuclear receptor binding SET domain protein 2 (NSD2) in an isogenic RCH-ACV NSD2 p.E1099K mutant (9B) (AID 1645876). Further: nearly all actives have a fitted effect of over 70% in size. Further: potency means the concentration at half of the fitted maximal effect.
Setting [7] is: measured here: PEO1 parental Z-AUC.

Results filed as inconclusive are left out. Activity calls are given as the source filed them. Unless noted, the call rests on the fitted dose curve; in most records, active means well fitted curve in the direction sought with a large enough effect; inconclusive means small, poorly fitted or top-dose-only effect, or another doubt; inactive means no such curve, though single readings can be large; an effect the other way counts as inactive or inconclusive.

Sequence of Glutathione peroxidase 1 (Homo sapiens) (P07203 whole entry, looked up): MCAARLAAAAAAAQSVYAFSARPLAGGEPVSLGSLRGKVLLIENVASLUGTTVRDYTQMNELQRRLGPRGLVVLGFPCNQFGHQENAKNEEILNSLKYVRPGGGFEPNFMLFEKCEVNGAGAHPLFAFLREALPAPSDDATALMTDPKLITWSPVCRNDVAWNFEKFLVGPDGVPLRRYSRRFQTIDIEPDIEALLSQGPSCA
Sequence of Phospholipid hydroperoxide glutathione peroxidase GPX4 (Homo sapiens) (P36969 whole entry, looked up): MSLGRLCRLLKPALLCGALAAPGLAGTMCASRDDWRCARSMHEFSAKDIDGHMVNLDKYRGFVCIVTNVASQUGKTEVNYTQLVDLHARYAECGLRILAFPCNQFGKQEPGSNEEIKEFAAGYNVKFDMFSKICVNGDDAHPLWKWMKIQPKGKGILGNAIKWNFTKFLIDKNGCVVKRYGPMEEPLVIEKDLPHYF

As to `CC(C)(CO)n1cc(C(=O)c2cncc(NC(=O)Cc3ccc(Cl)cn3)c2)c2cnc(N)nc21`, the Potency result in assay [1], in assay [2], in assay [3] and in assay [4] was “inactive” each time. Moreover, the Z-AUC in assay [5] was -0.173 (inactive); in assay [5] (setting [7]), 0.879; in assay [5] (measured here: PEO4 Z-AUC) it was 0.771.
As to `C=CC(=O)N1C[C@H](Nc2ncnc3[nH]ccc23)CC[C@@H]1C`, the Potency entry in assay [1], in assay [2] and in assay [4] was “inactive” throughout. In addition, the Z-AUC in assay [5] was -0.649 (inactive); in assay [5] (setting [7]), -0.501; in assay [5] (measured here: PEO4 Z-AUC), -0.666.
`CN[C@@H](C)C(=O)N[C@H](C(=O)N1CCC[C@H]1C(=O)Nc1snnc1-c1ccccc1)C1CCCCC1`: the Potency result in assay [1], in assay [3] and in assay [4] was “inactive” in each case. For the same compound, the results for the Z-AUC in assay [5], in assay [5] (setting [7]) and in assay [5] (measured here: PEO4 Z-AUC) were 1.43 (inactive), 0.271 and -0.618, respectively.
On to `Fc1ccc(-c2csc3ncnc(NCc4ccc5c(c4)OCO5)c23)cc1`, for which the Potency entry in assay [1] and in assay [3] was “inactive” each time. The Potency in assay [6] is 8.33 µM (active). In addition, the results for the Z-AUC in assay [5], in assay [5] (setting [7]) and in assay [5] (measured here: PEO4 Z-AUC) were 0.367 (inactive), 0.157 and 0.314, respectively.
In the case of `Cc1nc2cccc(N)c2c(=O)n1C1CCC(=O)NC1=O` (centres undefined), the Potency entry in assay [1], in assay [3] and in assay [4] was “inactive” in each case. Further, the values for the Z-AUC in assay [5], in assay [5] (setting [7]) and in assay [5] (measured here: PEO4 Z-AUC) were 1.24 (inactive), 1.14 and 1.38, respectively.
For the compound `NS(=O)(=O)Oc1ccc2c3c(c(=O)oc2c1)CCCCC3`, the Potency result in assay [1] is “inactive”. In addition, the Potency in assay [3] is 4.09 µM (active); in assay [4] it was 18 µM (active). The Z-AUC is 0.451 (inactive) in assay [5], 0.12 in assay [5] (setting [7]) and -0.024 in assay [5] (measured here: PEO4 Z-AUC).
As to `Cc1ccc(NC(=O)[C@H]2CCCN(C(=O)c3c(C)cccc3F)[C@H]2c2ccc(NC3CCCC3)cc2)cc1C(F)(F)F`, the Potency result in assay [1], in assay [2] and in assay [3] was “inactive” throughout. In addition, the values for the Z-AUC in assay [5], in assay [5] (setting [7]) and in assay [5] (measured here: PEO4 Z-AUC) were -0.612 (inactive), 0.0404 and -0.339, respectively.
`Nc1cc(COc2c(Cl)cc(C[C@H](N)C(=O)O)cc2Cl)c2oc(-c3ccccc3)nc2c1`: the Potency result in assay [1], in assay [3] and in assay [4] was “inactive” throughout. The Z-AUC was -1.13 (inactive) in assay [5], -0.255 in assay [5] (setting [7]) and -0.878 in assay [5] (measured here: PEO4 Z-AUC).
Turning to `Cc1cc(C)c2c(c1)[C@@H](N(Cc1cc(C(F)(F)F)cc(C(F)(F)F)c1)c1nnn(C)n1)CCCN2CC1CCC(C(=O)O)CC1` (some centres undefined), the Potency result in assay [1] and in assay [6] was “inactive” in each case. Further, the values for the Z-AUC in assay [5], in assay [5] (setting [7]) and in assay [5] (measured here: PEO4 Z-AUC) were 0.561 (inactive), 1.04 and 0.634, respectively.
Consider `CCOc1ccc(-n2c([C@@H](C)N(Cc3cccnc3)C(=O)Cc3ccc(F)c(C(F)(F)F)c3)nc3ncccc3c2=O)cc1`, for which the Potency result in assay [1], in assay [3] and in assay [4] was “inactive” each time. The Potency in assay [2] was 18.6 µM (active). Besides, the Z-AUC in assay [5] is 1.64 (inactive); in assay [5] (setting [7]), 1.42; in assay [5] (measured here: PEO4 Z-AUC), 1.34.
Regarding `O=c1ncccn1[C@@H]1O[C@H](CO)[C@@H](O)[C@H]1O`, the Potency entry in assay [1], in assay [6] and in assay [3] was “inactive” each time. Also, the Z-AUC in assay [5] is -0.938 (inactive); in assay [5] (setting [7]), -0.911; in assay [5] (measured here: PEO4 Z-AUC) it was -1.39.
In the case of `CC(C)C[C@H](NC(=O)[C@H](Cc1ccccc1)NC(=O)OCc1ccccc1)C(=O)C=O`, the Potency result in assay [1], in assay [3] and in assay [4] was “inactive” each time. Besides, the Z-AUC is 0.592 (inactive) in assay [5], 0.57 in assay [5] (setting [7]) and 0.338 in assay [5] (measured here: PEO4 Z-AUC).
Take `CC(=O)N[C@H]1CSSC[C@@H](C(N)=O)NC(=O)[C@H](C(C)C)NC(=O)[C@H](C)NC(=O)[C@H](Cc2cnc[nH]2)NC1=O`: the Potency entry in assay [1], in assay [2], in assay [3] and in assay [4] was “inactive” each time. Further, the Z-AUC in assay [5] was -0.0315 (inactive); in assay [5] (setting [7]), -0.625; in assay [5] (measured here: PEO4 Z-AUC), -0.422.
`CCC(=O)OCC(=O)C1(OC(=O)CC)C(C)CC2C3CCC4=CC(=O)C=CC4(C)C3(F)C(O)CC21C` (centres undefined): the Potency result in assay [1], in assay [3] and in assay [4] was “inactive” in each case. In addition, the results for the Z-AUC in assay [5], in assay [5] (setting [7]) and in assay [5] (measured here: PEO4 Z-AUC) were 0.365 (inactive), 0.623 and -0.145, respectively.
Regarding `CC(C)(c1ccc(OCC(O)CO)cc1)c1ccc(OCC(O)CCl)cc1` (centres undefined), the Potency result in assay [1], in assay [3] and in assay [4] was “inactive” each time. The Z-AUC in assay [5] is 1.33 (inactive); in assay [5] (setting [7]) it was 0.733; in assay [5] (measured here: PEO4 Z-AUC), 1.22.
Take `CS(=O)(=O)c1ccc([C@@H](CC2CCCC2)C(=O)Nc2nccs2)cc1`: the Potency result in assay [1], in assay [3] and in assay [4] was “inactive” each time. The Z-AUC in assay [5] was 0.78 (inactive); in assay [5] (setting [7]), 0.607; in assay [5] (measured here: PEO4 Z-AUC), 0.595.
On to `Cn1nccc1Nc1nccc(-c2cc3c(s2)C(C)(C)N(CCN2CCOCC2)C3=O)n1`, for which the Potency entry in assay [1], in assay [3] and in assay [4] was “inactive” in each case. The results for the Z-AUC in assay [5], in assay [5] (setting [7]) and in assay [5] (measured here: PEO4 Z-AUC) were -1.65 (inactive), -0.829 and -0.419, respectively.
Turning to `CCCN(CCC)C(=O)C1=Cc2ccc(-c3ccc(C(=O)N4CCCC4)cc3)cc2N=C(N)C1`, the Potency entry in assay [1] and in assay [3] was “inactive” each time. Also, in assay [2], the Potency was 18.6 µM (active). Besides, the Z-AUC was 0.263 (inactive) in assay [5], -0.15 in assay [5] (setting [7]) and -0.0193 in assay [5] (measured here: PEO4 Z-AUC).
On to `Nc1cccc2c1CN([C@H]1CCC(=O)NC1=O)C2=O`, for which the Potency result in assay [1], in assay [3] and in assay [4] was “inactive” throughout. The figures for the Z-AUC in assay [5], in assay [5] (setting [7]) and in assay [5] (measured here: PEO4 Z-AUC) were 0.0993 (inactive), 0.928 and 1.07, respectively.
Consider `CO[C@H]1/C=C/O[C@@]2(C)Oc3c(C)c(O)c4c(O)c(c(/C=N\N5CCN(C6CCCC6)CC5)c(O)c4c3C2=O)NC(=O)/C(C)=C\C=C\[C@H](C)[C@H](O)[C@@H](C)[C@@H](O)[C@@H](C)[C@H](OC(C)=O)[C@@H]1C`, for which the Potency in assay [1] was 18.6 µM (active); in assay [2], 20.9 µM (active). Besides, in assay [3], the Potency result was “inactive”. Also, the Z-AUC in assay [5] was -0.749 (inactive); in assay [5] (setting [7]), -0.895; in assay [5] (measured here: PEO4 Z-AUC) it was -0.603.
With `Cc1[nH]nc2ncc(C(=O)N3CCC[C@H]3c3ccc(Cl)cc3)cc12`, the Potency result in assay [1], in assay [3] and in assay [4] was “inactive” each time. Also, the Potency in assay [2] is 0.296 µM (active). The values for the Z-AUC in assay [5], in assay [5] (setting [7]) and in assay [5] (measured here: PEO4 Z-AUC) were -0.0587 (inactive), 0.0336 and -0.0502, respectively.
